An excerpt weighted towards active compounds, which were near 11% of everything screened.
NIH3T3 tox = Cytotoxic Profiling in NIH 3T3 Cell Line of Diverse Libraries Using Quantitative High-Throughput Screening; NIH 3T3 viability, CellTiter-Glo ATP luminescence, 48-72 h; Potency, µM (titrated, usually from 96.7 µM), most hits filed as inhibitors; 4.3% of 94,000 active; AID 1345082, 2018; further: nearly all actives have a fitted effect of over 55% in size
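ATP-dependent luminescence (CellTiter-Glo) served as the viability signal for NIH 3T3 cells treated with compound for 48 or 72 hr at 37 °C.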
HEK293 tox = Cytotoxic Profiling in HEK 293 Cell Line of Diverse Libraries Using Quantitative High-Throughput Screening; HEK 293 viability, ATP luminescence (CellTiter-Glo), 48-72 h; Potency, µM (series often up to 115 µM), most hits filed as inhibitors; 6.6% of 94,000 active; further: nearly all actives have a fitted effect of over 60% in size
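Viability of HEK 293 cells, plated at 250 cells/well, was judged by cellular ATP after compound treatment for 48 or 72 hr. Luminescence was imaged 10 min after CellTiter-Glo addition at room temperature.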
hNpr1 antagonist = Natriuretic polypeptide receptor (hNpr1) antagonism - Primary qHTS; Atrial natriuretic peptide receptor 1 (Homo sapiens), P16066; HEK293 hNpr1 GloSensor cGMP, ANP-stimulated luminescence; Potency, µM (doses to about 46.3 µM), most hits filed as inhibitors; 1.6% of 76,000 active; AID 1347048, 2019; calls by dose curve; further: nearly all actives have a fitted effect of over 60% in size
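HEK293 cells stably expressing human Npr1 and cGMP GloSensor pGS-40F, loaded 2 h with 2% GloSensor reagent, given compound 30 min at room temperature. Luminescence read before and 20 min after 0.1 nM hNppA.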
Luciferase inh = Firefly luciferase inhibition profiling of diverse chemical library using quantitative high-throughput screening | AID 1347043, 2019 | purified P. pyralis luciferase, luminescence, biochemical | 2.5% of 76,000 active | Luciferin 4-monooxygenase (Photinus pyralis), P08659 | Potency, µM (highest dose often 115 µM), most hits filed as inhibitors; further: nearly all actives have a fitted effect of over 65% in size
Target sequence (P08659 whole entry, looked up): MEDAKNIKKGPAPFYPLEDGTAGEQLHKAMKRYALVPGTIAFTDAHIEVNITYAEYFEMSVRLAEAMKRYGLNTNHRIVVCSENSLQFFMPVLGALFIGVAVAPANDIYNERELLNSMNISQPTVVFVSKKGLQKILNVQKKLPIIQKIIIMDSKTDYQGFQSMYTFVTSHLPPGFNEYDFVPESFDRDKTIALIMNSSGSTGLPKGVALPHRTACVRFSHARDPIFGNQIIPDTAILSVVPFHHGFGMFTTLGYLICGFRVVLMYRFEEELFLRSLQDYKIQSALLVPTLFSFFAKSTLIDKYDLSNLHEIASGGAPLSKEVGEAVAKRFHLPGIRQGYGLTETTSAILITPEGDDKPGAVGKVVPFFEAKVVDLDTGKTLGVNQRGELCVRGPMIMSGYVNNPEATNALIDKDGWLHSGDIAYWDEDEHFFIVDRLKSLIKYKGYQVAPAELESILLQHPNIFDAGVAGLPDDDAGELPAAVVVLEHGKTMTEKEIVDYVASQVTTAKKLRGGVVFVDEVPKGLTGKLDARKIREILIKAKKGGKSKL
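Purified 10nM P. pyralis luciferase with 10uM D-luciferin and 10uM ATP in 50mM Tris acetate pH 7.5, 10mM Mg acetate, 0.01% Tween-20, 0.05% BSA. qHTS titration; luminescence read by CCD imager.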
Hits are given with their value; . = inactive; ? = inconclusive; / = no result given. Unless noted, the call rests on the fitted dose curve; in most records, active means well fitted curve in the direction sought with a large enough effect; inconclusive means small, poorly fitted or top-dose-only effect, or another doubt; inactive means no such curve, though single readings can be large; an effect the other way counts as inactive or inconclusive.

SMILES | NIH3T3 tox | HEK293 tox | hNpr1 antagonist | Luciferase inh
CCC1Oc2ccc(NC(=O)C3CCCC3)cc2CN(Cc2ccc(F)cc2)C1=O (configuration not stated) | ? | ? | . | .
Cc1ccc(C(CC(=O)N2CCc3ccccc3C2)c2cn(C)c3ccccc23)cc1 (configuration not stated) | ? | ? | . | 35µM
Cc1cc(-c2nc(-c3c(C)noc3C)cc3c2cc(C)n3CCN(C)C)ccn1 | ? | ? | . | .
CCOC(=O)C1CCCN(C(=O)c2ccc3oc(-c4ccc(OC)nc4)nc3c2)C1 (configuration not stated) | . | ? | / | /
O=c1n(CCN2CCC(N[S+](=O)([O-])c3cccc(C(F)(F)F)c3)C2)nc2n1CCCC2 (configuration not stated) | . | . | / | /
COc1ccc(-c2ccccc2C(=O)NC2CCOCC2)nn1 | . | . | / | /
CN(C)C[C@@H]1CN(Cc2ccncc2)C[C@H]1NC(=O)c1ccc(Cl)cc1 | ? | 39.8µM | . | .
O=C(Cc1cccc(Cl)c1)NC1CCCN(c2ccc3nnc(-c4ccccc4)n3n2)C1 (configuration not stated) | 35.5µM | 35.5µM | / | /
CC(C)c1nc(-c2ccc(OC3CCN(C(=O)c4ccoc4)C3)cc2)no1 (configuration not stated) | ? | 32µM | / | /
O=C(c1ccc(C(F)(F)F)cc1)N1CCCC2(C1)C(=NC1CCCC1)NC(=O)N2c1cc(F)cc(F)c1 (configuration not stated) | . | . | / | /
Cc1cccc(-c2cccc(CN3CCC(NC(=O)Cc4ccccn4)CC3)c2)c1 | 44.7µM | ? | / | /
O=C(c1ccccc1)N1CCN(C(=O)c2nc3cccnc3n(CCc3ccccc3)c2=O)CC1 | . | . | / | /
Cc1ccc(NC(=O)CN2C(=O)NC(c3ccc(Cl)cc3)C3=C2COC3=O)c(C)c1 (configuration not stated) | ? | ? | . | .
O=C1C(N2CCN(S(=O)(=O)c3ccc(Cl)s3)CC2)CCN1Cc1ccccn1 (configuration not stated) | . | . | . | .
Cc1ccc(-c2cc3c(=O)n(CCNC(=O)C4CCCCC4)ccn3n2)cc1C | . | . | . | 0.63µM
COc1ccc2c3c1CN(S(C)(=O)=O)CC3=CC(C)(C)CO2 | ? | . | / | /
COc1ccccc1CNC(=O)C[C@@H]1CCNC[C@@H]1Cc1cc(CSc2ccccc2)on1 | 79µM | ? | . | .
COc1ccc(-c2ccc3c(c2)C(=O)N2C[C@@H](NS(=O)(=O)c4ccc(F)cc4)C[C@H]2C(=O)N3)c(OC)c1 | ? | 28µM | . | .
N#Cc1cccc(NC(=S)N[C@H]2CO[C@H]3[C@@H]2OC[C@@H]3n2nnnc2Oc2cccc(N3CCOCC3)c2)c1 | . | 45µM | . | .
COc1ccc(F)cc1-c1cccc(C(=O)NCCNC(=O)Cc2cccc(Cl)c2)c1 | 39.8µM | ? | / | /
CCn1cc(S(=O)(=O)N2CCCC2Cc2noc(-c3ccccc3)n2)cn1 (configuration not stated) | ? | 44.7µM | / | /
COCC(=O)N1CCN(C(=O)CSCC(=O)O)C[C@H]1C(=O)N[C@H]1CCCNC1=O | . | . | . | .
O=C(Nc1cccc(-n2cccn2)c1)C1CCCN(Cc2cccc(F)c2F)C1 (configuration not stated) | ? | 32µM | . | .
COCCOC1CCN(C(=O)c2cccc3[nH]ccc23)CC1 | . | . | . | .
COc1ccc(-n2c(=O)c3c(n2Cc2ccccc2)CN(C(=O)C2CCC(OC)CC2)CC3)cc1 (configuration not stated) | ? | . | . | .
SMILES | NIH3T3 tox | HEK293 tox | hNpr1 antagonist | Luciferase inh
COC(=O)c1cccc(NC(=O)c2ccc3c(c2)N(C)C2CCCCCN2C3=O)c1 (configuration not stated) | 44.7µM | ? | ? | ?
CC(C)CCN1CCCN(CCN(C)C)c2ccccc21 | ? | ? | . | .
COc1ccc(Nc2ccnc(N3CCN(C(=O)c4cccc(OC)c4)CC3)n2)cc1 | 25µM | 16µM | / | /
CCc1noc(-c2nc(-c3cccc(F)c3)no2)n1 | . | . | . | 25µM
CN1CCN(c2ccc(-c3noc([C@@H]4CCCN4C4CCCCC4)n3)cn2)CC1 | 79µM | 79µM | . | .
O=C(c1nnc(CNCc2cnccn2)n1-c1ccccc1)N1CCC[C@@H]1C(c1ccccc1)c1ccccc1 | ? | ? | . | .
O=C(NCCc1ccc(Cl)cc1)C1CCN(C(=O)c2ccc(-c3cccs3)cc2)CC1 | ? | 45µM | / | /
COc1ccc(-c2nnc(C[C@@H]3C[C@@H](C(C)C)[C@H](CNCc4ccncc4)C=C3C)o2)cc1 | ? | 25.1µM | ? | .
O=C(Nc1ccon1)c1cnc2n[nH]c(-c3ccccc3)c2n1 | 32µM | ? | . | .
C=CCn1cc2c3c(cccc31)[C@H](CC(C)C)N[C@H](C(=O)N1CCN(CCOC)CC1)C2 | . | ? | . | .
Cc1ccc([S+](=O)([O-])NC2CCN(Cc3cccc(-c4ccc(F)c(F)c4)c3)CC2)cc1 | 16µM | 22µM | / | /
Cn1cc(-c2cccc(OC(F)(F)F)c2)c2nc(CN3CCNC(=O)C3)cn2c1=O | 100µM | . | . | .
COCCn1cnc2ccc(-c3ccc4c(ccn4C)c3)nc2c1=O | 45µM | ? | . | ?
O=C(Nc1cccc(-c2nnc3n2CCCC3)c1)Nc1ccccc1F | . | . | . | .
COc1ccc2[nH]c(C[C@@H]3C[C@@H](C(C)C)[C@H](CNC(=O)Cn4cnnn4)C=C3C)nc2n1 | ? | ? | . | .
CCOC(=O)COC1CCN(C(=O)c2cccc(OC)c2)CC(=O)N(C)c2ccccc21 (configuration not stated) | . | ? | / | /
CN(Cc1ccccc1)C(=O)c1coc(CN2CCN(c3ccccc3F)CC2)n1 | . | ? | . | .
Cn1c([C@H]2CCN(Cc3ccc(F)c(F)c3)C2)nc2ccccc21 | ? | 50µM | . | .
Cc1ccc(CN2CCC3(CC2)COc2ccccc2C(=O)N3)cc1 | ? | 28µM | . | .
CN(C)Cc1cc(C[C@@H]2C[C@H](NC(=O)Nc3ccccc3)C2(C)C)no1 | . | . | . | .
COc1ccc(C(=O)Nc2cccc(-c3nnc4n3CCCC4)c2)cc1F | . | . | . | ?
COCCN1C(=O)c2ccccc2C(C(=O)N2CCN(c3ccccc3)CC2)C12CCCC2 (configuration not stated) | . | ? | . | .
O=C(NC1CCCCCC1)c1cc(-c2ccc(Cl)cc2Cl)c2nncn2n1 | ? | 39.8µM | / | /
O=C(Nc1ccc([C@@H](O)[C@H]2COCC(=O)N2CCCc2ccccc2)cc1)C1CCC1 | . | . | . | .
COC(=O)[C@@H](C)NC(=O)[C@@H]1CN(C(=O)c2cccc(F)c2)CCN1C(C)=O | . | . | . | .
Cc1ncsc1CN1CC(N(Cc2ccccc2)C2CCOCC2)C1 | . | . | . | .
O=C(NC1CC(c2cc(N3CCC(O)C3)ncn2)C1)c1ccoc1 (configuration not stated) | . | . | . | .

Assay outcomes from PubChem.
